# RPL19A TOR yeast = modulators of TOR pathway RPL19A-GFP in S. cerevisiae; 330,000 tested, 0.3% active; percent response vs DMSO, % at 10 µM; S. cerevisiae RPL19A-GFP strain, flow cytometry, 3 h; hits give low values;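 active means percent response vs DMSO below 50%; inconclusive means fewer than 70 events counted for the yeast strain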;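 further: median channel GFP fluorescence of the barcoded RPL19A-GFP strain; ratio of sample median GFP to plate DMSO average so 100% = DMSO; lower means less RPL19A-GFP as with rapamycin TOR inhibition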
# MEP2 TOR yeast = yeast TOR pathway MEP2-GFP modulation; S. cerevisiae MEP2-GFP strain, flow cytometry GFP, 3 h; 100% = DMSO control level; GFP response vs DMSO, % at 10 µM; 330,000 tested, 0.51% active; AID 2016;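 active means GFP response versus DMSO above a set limit, roughly screen mean plus 3 SD, cut at about 180% in these data; inconclusive means fewer than 70 cells counted for a yeast strain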;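 further: median GFP fluorescence of the barcode-gated MEP2-GFP cells per well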
# AGP1 TOR yeast = yeast TOR pathway AGP1-GFP modulation; S. cerevisiae AGP1-GFP multiplex flow cytometry, 3 h; GFP as percent of DMSO wells; GFP response vs DMSO, % at 10 µM; 320,000 tested, 0.02% active; AID 2066;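 active means GFP response relative to DMSO above a set limit, near screen average plus 3 SD, cut at about 150% in these data; inconclusive means fewer than 70 cells counted for the yeast strain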;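 further: median GFP channel fluorescence of the gated AGP1 strain per well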
# LAP4-GFP MLPCN = alters LAP4-GFP fluorescence in TOR pathway yeast screen. GFP response vs DMSO, % at 10 µM. S. cerevisiae LAP4-GFP multiplex, flow cytometry GFP, 3 h; median GFP as percent of DMSO wells. 320,000 tested, 0.34% active;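 active means GFP response vs DMSO above a set limit, about the screen mean plus 3 SD, cut at about 150% in these data; inconclusive means under 70 cell events counted for the yeast strain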
# CIT2 TOR yeast = modulators of TOR pathway CIT2-GFP in S. cerevisiae. GFP response vs DMSO, % at 10 µM. S. cerevisiae CIT2-GFP strain, flow cytometry, 3 h; 100 means same as DMSO wells. 320,000 tested, 0.065% active. AID 2029;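 active means GFP response relative to DMSO above a set limit, near the screen mean plus 3 SD, cut at about 150% in these data; inconclusive means Fewer than 70 cells measured for a yeast strain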;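 further: ratio of well median GFP fluorescence to mean of DMSO wells on the plate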
# Numbers without * were called inactive; ? = inconclusive; / = no result given; [ ] = another dose, or the depositor's remark. Hits are enriched below; roughly 0.93% of the tested compounds scored in any of these assays.
SMILES,RPL19A TOR yeast,MEP2 TOR yeast,AGP1 TOR yeast,LAP4-GFP MLPCN,CIT2 TOR yeast
COc1cccc2c1Oc1ncccc1N(C(=O)CCC(=O)NCc1cccc(C)c1)C2,38.1*,147.8,15.2,88.9,102.7
Cc1ccc(C(=O)N/C(=C\c2ccc(Cl)cc2)C(=O)NCCN2CCOCC2)cc1,53.1,361.2*[may fluoresce violet],?,80.3,?
CCOC(=O)C1=C(c2ccccc2)NC(=O)NC1c1ccsc1 (stereo not given),105.4,108.2,98.7,93.5,102.5
O=C(O)Cc1ccc2c(c1)N(S(=O)(=O)c1cccs1)CC(C(=O)O)O2 (stereo not given),93.6,109.4,120.3,106.2,160.7*[may fluoresce green]
Cc1cccn2c(=O)c3cc(C#N)c(=NC(=O)c4ccco4)n(Cc4ccco4)c3nc12,80.2,134.9,18.6,103.5,?
O=C1C2CCCN2C(=O)N1CCCN1CCN(c2cccc(Br)c2)CC1 (stereo not given),101.9,105.7,96.1,89.0,99.9
C(=N\Nc1nc(Nc2ccccc2)nc(N2CCOCC2)n1)/c1c[nH]c2ccccc12,42.1*[may fluoresce violet],447.5*[may fluoresce violet],?,96.1,?
COc1ccc(C)cc1NC(=O)C/C(C)=N/NC(=O)Cc1cccc2ccccc12,34.6*[may fluoresce violet],?,?,70.9,?
N#C/C(=C\c1c(N2CCOCC2)nc2ccccn2c1=O)C(=O)NC1CCS(=O)(=O)C1 (stereo not given),55.4,597.6*[may fluoresce violet],22.8,99.8,?
Brc1ccc(-c2ccc(/C=N/Nc3nc4ccccc4[nH]3)o2)cc1,38.6*[may fluoresce violet],114.9,?,93.4,?
O=C(Nc1ccc(Nc2ccccc2)cc1)c1ccc(Cl)cc1,99.3,104.7,101.2,117.7,104.8
N#C/C(C(=O)Nc1ccc(Cl)cc1)=C(/S)Nc1ccccc1,100.7,110.0,84.5,194.3*,114.8
CCOc1cccc(CN2CCN(CCCc3ccccc3)C(CCO)C2)c1O (stereo not given),46.3*[may fluoresce violet],513.6*[may fluoresce violet],25.6,88.8,?
Cc1cc(SCc2ccccc2)nc(=O)[nH]1,65.2,203.8*[may fluoresce violet],20.8,85.6,?
COC1=C(Nc2ccccc2OC)C(=O)c2ccccc2C1=O,97.8,98.0,99.8,108.7,90.6
O=C(O)CCc1ccc(-c2ccc(Br)cc2)o1,94.7,91.3,72.0,152.6*,67.6
Cc1cc(C)nc(/N=C(\NC(=O)C(C)(C)C)Nc2ccc(F)cc2)n1,48.2*[may fluoresce violet],469.6*[may fluoresce violet],?,67.2,?
COC(=O)C1CN(S(=O)(=O)c2cc(OC)ccc2OC)CCS1 (stereo not given),105.7,108.9,103.2,96.9,104.7
Cc1cccc2nc(-c3cccnc3)c(NCCC(C)C)n12,108.3,179.3*,108.0,149.2,145.0
CCOC(=O)C1(Cc2ccccc2Cl)CCN(S(=O)(=O)N(C)C)CC1,93.2,93.6,92.7,93.7,83.8
O=c1c2c(-c3ccc(Cl)cc3)csc2ncn1/N=C/c1cccc([N+](=O)[O-])c1O,71.2,575.3*,145.1,201.2*,146.7
CCOc1cc(/C=C2\SC(=NC)N(C)C2=O)cc(Cl)c1OC(C)=O,105.4,102.2,88.0,83.1,96.7
O=C(CSCc1cccc(Br)c1)N=Nc1c(O)[nH]c2ccccc12,64.6,136.4,110.1,165.4*,116.0
O=C(N/N=C/c1cccc(Oc2ccccc2)c1)c1ccncc1,74.0,123.4,95.4,211.4*,79.5
COc1ccc(NC(=O)CSc2nnc(NC(=O)C3CCC3)s2)c(OC)c1,45.7*[may fluoresce violet],198.5*[may fluoresce violet],?,90.0,?
SMILES,RPL19A TOR yeast,MEP2 TOR yeast,AGP1 TOR yeast,LAP4-GFP MLPCN,CIT2 TOR yeast
Nn1cnnc1SCC(=O)N1CCc2ccccc2C1,93.4,97.7,100.0,91.9,95.8
O=[N+]([O-])c1cc2oc3c(c2c(C=NCc2ccccc2)c1O)CCCC3,57.3,257.6*[may fluoresce violet],?,134.3,?
O=c1c2cc(Br)ccc2nc(-c2ccccc2)n1O,102.7,92.7,97.5,110.0,87.1
CCc1cc(=O)oc2c(CNCc3ccccc3F)c(O)c(Cl)cc12,66.2,228.6*[may fluoresce violet],?,87.7,?
CC(C)Oc1ccc(C(=O)Nc2nnc(SCC(=O)N3CCOCC3)s2)cc1,100.8,97.7,95.7,91.2,99.5
CCOC(=O)Cc1csc(NC(=O)Cn2cnc3c2c(=O)n(C)c(=O)n3C)n1,90.4,98.1,93.3,101.4,94.3
Cc1cc(C)cc(NC(=O)COC(=O)COc2cccc3c2OC(C)(C)C3)c1,101.2,105.0,115.0,113.6,101.6
COc1cc(/C=N/n2nnnc2N)cc(Cl)c1OC,97.3,102.6,104.4,121.5,105.5
CC(C)(C)c1ccc(C(=O)OCc2c(-c3ccccc3)ncc3ccccc23)cc1,90.8,87.2,85.4,88.2,87.1
CCOC(=O)N1CCN(C(=O)CCc2nc3sc4c(c3c(=O)[nH]2)CCCC4)CC1,33.6*[may fluoresce violet],?,?,?,?
CC(C)(C)OC(=O)C[C@H]1C/C=C\C[C@H](CC(=O)N(CCO)Cc2ccccc2)C(=O)N2CCC[C@H]2COC1=O,101.1,103.6,95.4,101.5,98.8
O=C(Nc1nccs1)C1CCCN1S(=O)(=O)c1ccc(F)cc1 (stereo not given),105.4,132.0,114.2,122.0,171.6*
CCOc1ccccc1CN1CCN(CC2=Cc3cc(OC)ccc3OC2)CC1CCO (stereo not given),51.2,205.2*[may fluoresce violet],29.2,87.4,?
O=S(=O)(c1ccc(N2CCOCC2)nc1)N(Cc1ccccn1)Cc1ccccn1,97.4,395.1*[may fluoresce violet],22.0,78.6,?
CC(=O)Nc1ccc(S(=O)(=O)Nc2cc3c(cc2C(C)=O)OCO3)cc1,50.6,465.6*[may fluoresce violet],?,82.6,?
NNC(=O)c1nc[nH]c1C(=O)Nc1ccccc1[N+](=O)[O-],95.8,94.8,99.0,94.0,97.6
CCOc1ccccc1CN1CCN(Cc2ccc(C)o2)CC1CCO (stereo not given),98.1,101.0,97.2,99.9,97.1
CCCCN(C)C(=O)CC(NS(=O)(=O)c1ccc(NC(C)=O)cc1)C(C)C (stereo not given),94.0,252.6*[may fluoresce violet],24.6,78.4,?
CCn1c(SCC(=O)Nc2ccc(F)cc2)nnc1-c1cnccn1,38.2*[may fluoresce violet],168.6,18.7,84.5,?
COC(=O)c1ccccc1-c1ccc(/C=N/NC(=O)c2cc3ccccc3o2)o1,98.1,88.2,91.1,92.3,87.1
O=C(NCCO)c1c(O)c2cccc3c2n(c1=O)CC3,89.0,91.6,93.3,85.9,100.5
O=C(Nc1ccccc1)O/N=C/c1ccncc1,105.3,116.3,109.7,109.8,109.4
C=CCn1c(SCC(=O)Nc2ccc(F)cc2)nnc1-c1cnccn1,108.5,109.8,105.3,99.3,113.6
O=C(CCC(=O)Nc1ccccc1)N/N=C/c1cccnc1,92.8,80.2,97.2,80.4,104.2
O=C(/C=C/c1ccc(O)cc1)c1ccc(O)cc1O,104.8,99.8,96.7,112.2,105.2
FC(F)(F)c1ccccc1-n1ccnc1,89.3,99.2,74.7,108.4,72.0
Cc1noc(C)c1NC(=O)Nc1cccc2c1O[C@H](CN(C)C(=O)NC1CCCCC1)[C@@H](C)CN([C@H](C)CO)C2=O,97.5,100.9,96.4,122.4,98.5
CCn1c(C)cc(C(=O)CN2C(=O)c3ccccc3S2(=O)=O)c1C,93.9,97.1,97.2,92.2,87.7

# From PubChem
